# About 83,000 compounds went through this panel and 20% of them were active in at least one assay; those are over-represented in the sample as a whole.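 Method: cells in 96-well plates; compound added at one concentration; 48 h incubation; percent growth measured; values under 10 scored active.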 A number with no mark means an inactive call. Active and inactive are the calls of the source.
# Legend:
# Test in all cases: NCI-60 one-dose screen, 48 h (100 = growth as untreated, 0 = no growth, -100 = all killed)
# [1] = system: NCI-H460 lung; details: 10 µM unless noted
# [2] = system: 786-0 renal; details: 10 µM unless noted
# [3] = system: COLO 205 colon; details: 10 µM
# [4] = system: MALME-3M melanoma; details: 10 µM unless noted
# [5] = system: RXF 393 renal; details: 10 µM unless noted
# [6] = system: SF-295 CNS; details: 10 µM unless noted
# [7] = system: SF-539 CNS; details: 10 µM unless noted
# [8] = system: UACC-257 melanoma; details: 10 µM unless noted
# [9] = system: HT29 colon; details: 10 µM unless noted
# [10] = system: SK-MEL-5 melanoma; details: 10 µM unless noted
# [11] = system: SK-MEL-2 melanoma; details: 10 µM unless noted
# [12] = system: UO-31 renal; details: 10 µM unless noted
# [13] = system: TK-10 renal; details: 10 µM unless noted
# [14] = system: ACHN renal; details: 10 µM unless noted
# [15] = system: A498 renal; details: 10 µM unless noted
# [16] = system: HL-60(TB) leukemia; details: 10 µM unless noted
# [17] = system: MOLT-4 leukemia; details: 10 µM
# [18] = system: T-47D breast; details: 10 µM unless noted
# [19] = system: SW-620 colon; details: 10 µM unless noted
# [20] = system: HCC-2998 colon; details: 10 µM unless noted
SMILES,growth [1],growth [2],growth [3],growth [4],growth [5],growth [6],growth [7],growth [8],growth [9],growth [10],growth [11],growth [12],growth [13],growth [14],growth [15],growth [16],growth [17],growth [18],growth [19],growth [20]
CN(Cc1cccnc1)N=O,103%,107%,105%,96.6%,104%,102%,96.8%,95.7%,102%,103%,89%,84.7%,91.6%,103%,104%,97.6%,102%,90.7%,98.2%,112%
COc1ccc2c(c1)NC1=C(C(=O)OC1)C2c1cc(OC)c(OC)c(OC)c1 (stereo not given),4.55% (active),18.8%,-48.5% (active),21.7%,36.7%,1.12% (active),-4.41% (active),62.4%,1.35% (active),-49.1% (active),15.7%,47.2%,,31.1%,-13.7% (active),-31.3% (active),5.82% (active),25.1%,17.9%,10.9%
CNC(=O)Oc1cccc(OC)c1,115%,107%,119%,115%,111%,121%,111%,112%,103%,109%,89.8%,97.5%,125%,109%,87.8%,,,108%,111%,105%
Cc1cccc(N=C2c3cc([N+](=O)[O-])ccc3-c3c2cc([N+](=O)[O-])cc3[N+](=O)[O-])c1,33.5%,60%,98.5%,,72.2%,97.8%,97.7%,90.8%,21.3%,71%,12.1%,,56.1%,59.3%,74.5%,46.7%,27.5%,-25.1% (active),-54.9% (active),
O=C(CCF)c1ccc(O)cc1,,103%,105%,108%,109%,100%,103%,98.2%,98.2%,117%,105%,87%,106%,106%,,99.2%,100%,102%,,108%
CCC[CH2][Sn]([CH2]CCC)([CH2]CCC)[O]C(=O)CC,-84.1% (active),-94.5% (active),-86.7% (active),-75.8% (active),,-81.4% (active),-85.1% (active),-94.2% (active),-81.2% (active),,-83.2% (active),-90.4% (active),-97.1% (active),-96.7% (active),-96.4% (active),-1.98% (active),7.41% (active),-74.4% (active),-84.8% (active),-94.5% (active)
NCCc1cc(O)c(O)cc1O,112%,99.9%,106%,,113%,106%,,102%,98.8%,98.5%,101%,,95.3%,87.4%,122%,103%,86.5%,100%,109%,103%
O=C(N/N=C/c1ccc(N(CCCl)CCCl)cc1)c1cc(=O)[nH]c(=O)[nH]1,39%,83.2%,,101%,95.2%,87.2%,91.3%,101%,101%,98.9%,109%,71.7%,109%,94.2%,93.7%,,,,108%,104%
COc1cccc2c1C(=O)c1c(O)c3c(c(O)c1C2=O)CC(O)(/C(C)=N/NC(=O)CCC(=O)N/N=C(\C)C1(O)Cc2c(O)c4c(c(O)c2C(OC2CC(N)C(O)C(C)O2)C1)C(=O)c1c(OC)cccc1C4=O)CC3OC1CC(N)C(O)C(C)O1 (stereo not given),-44.3% [5 µM] (active),-14.4% [5 µM] (active),,-99.1% [5 µM] (active),-56.7% [5 µM] (active),-32.8% [5 µM] (active),-39.2% [5 µM] (active),-17.8% [5 µM] (active),-79% [5 µM] (active),-100% [5 µM] (active),-54.3% [5 µM] (active),-7.96% [5 µM] (active),-43.1% [5 µM] (active),-34.9% [5 µM] (active),-69.1% [5 µM] (active),-41.9% [5 µM] (active),,-24.2% [5 µM] (active),-23.5% [5 µM] (active),-94.5% [5 µM] (active)
CNC(=O)Oc1cc(C(C)C)ccc1Sc1ccc(C(C)C)cc1OC(=O)NC,34.9%,105%,112%,62.7%,64.3%,26.9%,56.8%,65.5%,97.6%,33.1%,72.4%,65.7%,84.7%,81.6%,88.5%,40.4%,26.8%,77.7%,43.6%,104%
C#CC1(O)CCC2(C)C(CCC3C4CCC(=O)C4(C)CCC32)C1 (stereo not given),102%,97.4%,106%,103%,110%,94.1%,97.2%,93.9%,86.9%,96.2%,92%,86.8%,91.7%,97.8%,98.2%,93.5%,97.3%,96.1%,103%,106%
NC(=O)C(Br)CBr (stereo not given),4.13% (active),,-83.4% (active),,,81.1%,39.2%,-83.5% (active),-21.8% (active),55.6%,-85.3% (active),-51.8% (active),,-76.2% (active),103%,-23.2% (active),-62.1% (active),1.22% (active),-59.3% (active),38.4%
[Cl][Hg][n]1cnc2c(Cl)c(Cl)c(Cl)cc21,98.1%,112%,,97.6%,140%,96.1%,101%,96.2%,81.2%,102%,,86.4%,108%,97.9%,104%,99.9%,107%,72.2%,114%,107%
C[CH2][Sn]([CH2]C)([CH2]C)[NH]S(=O)(=O)c1ccc(C)cc1,107%,109%,128%,110%,123%,104%,,105%,116%,110%,119%,86.9%,109%,,68%,104%,101%,100%,101%,99.9%
O=[N+]([O-])c1ccc2cnn(CSP(=S)(c3ccccc3)c3ccccc3)c2c1,,88.3%,101%,55.3%,70.1%,96.3%,82.7%,86.3%,39.6%,56%,98.2%,58.9%,127%,74.8%,,35.2%,44%,69.5%,31.7%,89%
C=CCC1(CC)C(=O)NC(=S)NC1=O,111%,108%,97.3%,108%,110%,108%,98.3%,105%,98%,95.7%,99.3%,83.7%,111%,101%,110%,75.4%,93.2%,100%,101%,96.5%
N#CC1=C(N)Oc2cc3c(cc2C1c1cccs1)OCO3 (stereo not given),15.6%,49.5%,-7.45% (active),40%,-5.68% (active),4.03% (active),0.18% (active),60.8%,8.98% (active),16.2%,21.2%,49.2%,56.1%,57.4%,7.63% (active),-28.6% (active),29.9%,42.8%,26.3%,39.5%

# — PubChem BioAssay (NCI)
